Data published in PubChem BioAssay (NCI).
This is part of a sample that, as a whole, favours compounds with a hit. Of some 79,000 tested, about 15% had one in any assay. Unmarked numbers belong to inactive results. Calls of active or inactive are those of the source. Cut-off read from the data, not from the text of the source: active = growth inhibition above about 70%; inactive = the rest.

What was measured:
[1] = NCI Yeast Anticancer Drug Screen. Data for the rad50 strain (AID 155);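 note: 0% = growth of vehicle-only cultures of the same strain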; details: S. cerevisiae rad50 strain growth inhibition, stronger effect = higher value
Summary of the method: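 Vehicle-treated cultures provide the reference for the growth inhibition reported for compound-exposed, repair-deficient yeast.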

[2] = NCI Yeast Anticancer Drug Screen. Data for the mec2-1 strain (AID 157); details: S. cerevisiae mec2-1 strain, stronger effect = higher value
Summary of the method: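 Each compound was tested on mec2-1 yeast, a strain altered in DNA damage repair or cell cycle control. Growth inhibition is reported relative to vehicle.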

[3] = NCI Yeast Anticancer Drug Screen. Data for the sgs1 mgt1 strain (AID 161);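 note: 0% = growth of cultures given vehicle only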; details: S. cerevisiae sgs1 mgt1 strain, stronger effect = higher value
Summary of the method: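 Genetically altered yeast, compound exposure, growth inhibition relative to vehicle.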

[4] = NCI Yeast Anticancer Drug Screen. Data for the cln2 rad14 strain (AID 165);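 note: 0% = growth equal to vehicle treated cultures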; details: S. cerevisiae cln2 rad14 strain, stronger effect = higher value
Summary of the method: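 Test compounds were added to cln2 rad14 yeast cultures; inhibition of growth was then determined by comparison with vehicle treatment.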

[5] = NCI Yeast Anticancer Drug Screen. Data for the bub3 strain (AID 167); details: S. cerevisiae bub3 mutant strain, stronger effect = higher value
Summary of the method: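 Mutant yeast screening strain plus compound; vehicle-treated cultures serve as the 0% inhibition reference.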

[6] = NCI Yeast Anticancer Drug Screen. Data for the mlh1 rad18 strain (AID 175); details: S. cerevisiae mlh1 rad18 strain growth inhibition, stronger effect = higher value
Summary of the method: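 Inhibition values reflect reduced growth of mutant yeast versus vehicle-treated controls following compound exposure; the mutations affect DNA damage repair.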

[7] = at 5.0 µM (retest, dose inferred, filed as 0.5)
[8] = at 50.0 µM (retest, dose inferred, filed as 5.0)

| SMILES | growth inhibition [1, 7] | growth inhibition [1, 8] | growth inhibition ([1]; at 50.0 µM) | growth inhibition [2, 7] | growth inhibition [2, 8] | growth inhibition ([2]; at 50.0 µM) | growth inhibition [3, 7] | growth inhibition [3, 8] | growth inhibition ([3]; at 50.0 µM) | growth inhibition [4, 7] | growth inhibition [4, 8] | growth inhibition ([4]; at 50.0 µM) | growth inhibition [5, 7] | growth inhibition [5, 8] | growth inhibition ([5]; at 50.0 µM) | growth inhibition [6, 7] | growth inhibition [6, 8] | growth inhibition ([6]; at 50.0 µM) |
| --- | --- | --- | --- | --- | --- | --- | --- | --- | --- | --- | --- | --- | --- | --- | --- | --- | --- | --- |
| Cc1cccc2c(CC(=O)O)c[nH]c12 | 60% | 98% (active) | 99.2% (active) | 76% (active) | 99% (active) | 99.5% (active) | 67% | 99% (active) | 99.6% (active) | 73% (active) | 99% (active) | 99.2% (active) | 93% (active) | 97% (active) | 99.4% (active) | 92% (active) | 98% (active) | 99.3% (active) |
| COc1ccc(C)cc1NC(=O)ON=C1CCCCC1 | 45% | 83% (active) | 88.2% (active) | 35% | 88% (active) | 91.8% (active) | 47% | 92% (active) | 91.9% (active) | 38% | 81% (active) | 90.5% (active) | 30% | 91% (active) | 91.7% (active) | 48% | 94% (active) | 90.5% (active) |
| CCC(=O)C(=O)CC1CC(c2ccco2)=Nc2ccccc2S1 (configuration not stated) | 9% | 97% (active) | -0.45% | 13% | 98% (active) | 5.65% | 28% | 94% (active) | 22.6% | 6% | 97% (active) | -24.4% | 14% | 96% (active) | 6.35% | 14% | 98% (active) | 18.5% |
| CCCNCCCC(C)Nc1cc(OC)cc2c(C)ccnc12 (configuration not stated) | 17% | 73% (active) | 66.4% | 8% | 48% | 55.2% | 20% | 78% (active) | 41.9% | 2% | 46% | 27.1% | -6% | 80% (active) | 53.7% | 11% | 86% (active) | 59.2% |
| CCCCCCCCCCCCNC(=O)OCC(C)O (configuration not stated) (tested in a mixture with another compound) | 95% (active) | 97% (active) | 98.2% (active) | 76% (active) | 93% (active) | 96.6% (active) | 96% (active) | 98% (active) | 98.9% (active) | 81% (active) | 88% (active) | 97.9% (active) | 84% (active) | 74% (active) | 99.4% (active) | 93% (active) | 91% (active) | 98.5% (active) |
| C[C@]12CC[C@H](O)C[C@@H]1CC[C@@H]1[C@@H]2CC[C@]2(C)C=CC[C@@H]12 | -3% | 2% | 49.4% | -7% | -4% | 33.4% | -21% | 1% | 46.8% | -6% | 0% | 77.5% (active) | 9% | 23% | 95.1% (active) | -24% | 33% | 58.8% |
| N#CC(C(=O)CCc1nc2ccccc2[nH]1)c1c(Cl)cccc1Cl (configuration not stated) | -14% | 19% | -21.2% | 4% | 12% | 8.05% | 7% | 2% | 19.6% | -5% | 3% | -30.1% | -2% | 6% | 6.75% | -1% | 0% | 16.1% |
| O=C/C=C/c1cc([N+](=O)[O-])ccc1Cl | -138% | 77% (active) | 81.5% (active) | -47% | 79% (active) | 79.5% (active) | -59% | 83% (active) | 57.4% | -55% | 46% | 46.1% | -80% | 65% | 79.2% (active) | -137% | 86% (active) | 93.3% (active) |
| Oc1c(Cl)cc(Cl)cc1C=Nc1cc(C(F)(F)F)ccc1Cl | 76% (active) | 100% (active) | 91.8% (active) | 50% | 99% (active) | 74.4% (active) | 46% | 100% (active) | 91.7% (active) | 8% | 76% (active) | 55.1% | 5% | 50% | 77.4% (active) | 50% | 99% (active) | 85.9% (active) |
| CN(C)CCC(=O)[C@@]1(O)CC[C@H]2[C@@H]3CC=C4C[C@@H](O)CC[C@]4(C)[C@H]3CC[C@@]21C | 25% | 70% (active) | 44.1% | 11% | 63% | 75.4% (active) | 20% | 71% (active) | 58.1% | 8% | 34% | -18% | -1% | 59% | 49.1% | 16% | 68% | 65.5% |
| CCCC(=O)Oc1ccc(OCc2ccccc2)cc1 | -1% | 55% | -23.8% | -1% | 55% | -15.1% | 0% | 55% | 1.6% | -3% | -15% | -41.8% | 23% | 77% (active) | 75.2% (active) | 0% | 42% | -10.9% |
| C=CC(=O)NC(C)C | 1% | 6% | 74.7% (active) | 0% | 2% | -3.7% | 1% | 4% | 19.4% | -1% | 1% | 16.7% | -2% | -4% | 5.8% | 0% | 9% | 40.3% |
| NC(N)=Nc1ccc(N=C(N)N)cc1 | 3% | 2% | 92% (active) | 1% | -2% | 99.7% (active) | -1% | -3% | 17.1% | 1% | 1% | 60.8% | 3% | 3% | 99.2% (active) | 2% | 2% | 45.5% |
| C=C1CC[C@@H](Br)C(C)(C)[C@]12CCC(C)(O)C(Cl)C2 (some centres not stated) | -3% | 34% | 91.7% (active) | 16% | 30% | 93.5% (active) | 10% | 44% | 92.2% (active) | 31% | 44% | 90.9% (active) | 6% | 72% (active) | 92% (active) | -25% | 41% | 91% (active) |
| Oc1ccc(O)c2c1CC=C(Cl)C2 | 10% | 48% | 52.4% | 12% | 57% | 52.9% | 13% | 55% | 33% | -1% | 86% (active) | 24.9% | 26% | 83% (active) | 56.5% | 17% | 75% (active) | 59.8% |
| O=C1c2ccccc2C(=O)C2OC12 (configuration not stated) | 48% | 98% (active) | 93.2% (active) | 48% | 98% (active) | 95.1% (active) | 50% | 99% (active) | 94.7% (active) | 72% (active) | 99% (active) | 93.3% (active) | 73% (active) | 100% (active) | 93.5% (active) | 51% | 99% (active) | 89.9% (active) |
| Fc1cccc(CSc2ncnc3c2ncn3C2CCCS2)c1 (configuration not stated) | 4% | 70% (active) | 84.9% (active) | 1% | 87% (active) | 90% (active) | 6% | 92% (active) | 93.3% (active) | 26% | 87% (active) | 82% (active) | 1% | 82% (active) | 90% (active) | 3% | 88% (active) | 92.5% (active) |
| O=C(O)c1nnsc1-c1ccc(-c2snnc2C(=O)O)cc1 | 2% | 14% | 22% | -2% | 18% | 23.1% | -4% | 30% | -6.3% | 21% | 0% | 39.3% | 25% | 6% | 35.1% | 7% | 9% | 3.3% |
| CC1(C)CC(=O)C2=C(C1)OC1=C(CC(C)(C)CC1=O)C2c1ccccc1[N+](=O)[O-] (configuration not stated) | 22% | 22% | -21.8% | 16% | 12% | -13.3% | 25% | 19% | -13.5% | 23% | 41% | -7.3% | 9% | 5% | -17.6% | 24% | 27% | -17.1% |
